Data reported in PubChem BioAssay AID1159580 (chemical genetic matrix, 2015).
About 2,000 (36%) of roughly 5,500 compounds were called active. Roughly 18% stayed inconclusive and do not appear here. No stated cut-off is given here; in the data, active means normalized growth mostly below about 0.91 (no sharp cut-off); inconclusive means no clear call, values can overlap the other calls; inactive means mostly above about 0.92. This is one part of the list.

Assay: chemical genetic growth profiling, strain panel (AID 1159580);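 further: tested at 20 µM; growth read once vehicle control cultures reached saturation at 30 °C; 1 = growth at the plate median or of vehicle wells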
Conditions: growth OD

Measured: normalized growth

COC(=O)C[C@H]1C(C)(C)C2(O)OC34CC2C(=O)[C@]1(C)C3CC[C@]1(C)C4=CC(=O)O[C@H]1c1ccoc1 (some centres not stated)
inactive: S. cerevisiae deletion strains, locus YJR043C, strain POL32, stronger effect = lower value 0.992 | S. cerevisiae deletion strains, locus YJR066W, strain TOR1, stronger effect = lower value 0.92 | S. cerevisiae deletion strains, locus YKL009W, strain mrt4, stronger effect = lower value 1.03 | S. cerevisiae deletion strains, locus YKL068W, stronger effect = lower value 1.01 | S. cerevisiae deletion strains, locus YKL085W, strain MDH1 (second series), stronger effect = lower value 1.02 | S. cerevisiae deletion strains, locus YKL085W, strain MDH1, stronger effect = lower value 1.02 | S. cerevisiae deletion strains, locus YKL160W, strain elf1, stronger effect = lower value 1.01 | S. cerevisiae deletion strains, locus YKL190W, strain CNB1, stronger effect = lower value 0.994 | S. cerevisiae deletion strains, locus YKR001C, strain vps1, stronger effect = lower value 1.01 | S. cerevisiae deletion strains, locus YKR026C, strain gcn3, stronger effect = lower value 0.991 | S. cerevisiae deletion strains, locus YKR091W, strain srl3, stronger effect = lower value 0.985 | S. cerevisiae deletion strains, locus YLL001W, strain dnm1, stronger effect = lower value 1.02 | S. cerevisiae deletion strains, locus YLL026W, stronger effect = lower value 0.998 | S. cerevisiae deletion strains, locus YLL041C, strain sdh2, stronger effect = lower value 0.979 | S. cerevisiae deletion strains, locus YLR027C, strain aat2, stronger effect = lower value 1 | S. cerevisiae deletion strains, locus YLR039C, strain RIC1, stronger effect = lower value 1.05 | S. cerevisiae deletion strains, locus YLR058C, strain SHM2, stronger effect = lower value 1 | S. cerevisiae deletion strains, locus YLR102C, strain apc9, stronger effect = lower value 1.01 | S. cerevisiae deletion strains, locus YLR113W, strain HOG1, stronger effect = lower value 1.01 | S. cerevisiae deletion strains, locus YLR221C, strain rsa3, stronger effect = lower value 0.991 | S. cerevisiae deletion strains, locus YLR258W, strain gsy2, stronger effect = lower value 0.989 | S. cerevisiae deletion strains, locus YLR262C, strain YPT6 (second series), stronger effect = lower value 1 | S. cerevisiae deletion strains, locus YLR262C, strain YPT6, stronger effect = lower value 1.08 | S. cerevisiae deletion strains, locus YLR268W, strain sec22, stronger effect = lower value 0.998 | S. cerevisiae deletion strains, locus YLR320W, strain mms22, stronger effect = lower value 0.989 | S. cerevisiae deletion strains, locus YLR342W, strain FKS1, stronger effect = lower value 0.977 | S. cerevisiae deletion strains, locus YLR357W, strain rsc2, stronger effect = lower value 0.999 | S. cerevisiae deletion strains, locus YLR370C, strain arc18, stronger effect = lower value 0.967 | S. cerevisiae deletion strains, locus YLR371W, strain rom2, stronger effect = lower value 0.998 | S. cerevisiae deletion strains, locus YLR384C, strain iki3, stronger effect = lower value 0.975 | S. cerevisiae deletion strains, locus YLR418C, strain cdc73, stronger effect = lower value 1.03 | S. cerevisiae deletion strains, locus YML016C, strain PPZ1, stronger effect = lower value 1 | S. cerevisiae deletion strains, locus YML032C, strain rad52, stronger effect = lower value 1.01 | S. cerevisiae deletion strains, locus YML120C, strain ndi1, stronger effect = lower value 0.981 | S. cerevisiae deletion strains, locus YML124C, strain tub3, stronger effect = lower value 1.01 | S. cerevisiae deletion strains, locus YMR058W, strain fet3, stronger effect = lower value 0.999 | S. cerevisiae deletion strains, locus YMR078C, strain ctf18, stronger effect = lower value 1.01 | S. cerevisiae deletion strains, locus YMR125W, strain sto1, stronger effect = lower value 0.982 | S. cerevisiae deletion strains, locus YMR129W, stronger effect = lower value 0.994 | S. cerevisiae deletion strains, locus YMR205C, strain PFK2, stronger effect = lower value 1.01 | S. cerevisiae deletion strains, locus YMR223W, strain ubp8, stronger effect = lower value 1.01 | S. cerevisiae deletion strains, locus YMR231W, strain pep5, stronger effect = lower value 0.957 | S. cerevisiae deletion strains, locus YMR307W, strain GAS1, stronger effect = lower value 0.93 | S. cerevisiae deletion strains, locus YNL067W, strain RPL9B, stronger effect = lower value 1 | S. cerevisiae deletion strains, locus YNL071W, strain lat1, stronger effect = lower value 0.989 | S. cerevisiae deletion strains, locus YNL153C, strain GIM3, stronger effect = lower value 1.01 | S. cerevisiae deletion strains, locus YNL183C, strain NPR1, stronger effect = lower value 0.931 | S. cerevisiae deletion strains, locus YNL209W, strain ssb2, stronger effect = lower value 0.984 | S. cerevisiae deletion strains, locus YNL233W, strain BNI4, stronger effect = lower value 0.985 | S. cerevisiae deletion strains, locus YNL248C, strain rpa49, stronger effect = lower value 1 | S. cerevisiae deletion strains, locus YNL250W, strain rad50, stronger effect = lower value 1.01 | S. cerevisiae deletion strains, locus YNL271C, strain bni1, stronger effect = lower value 1.01 | S. cerevisiae deletion strains, locus YNL298W, strain CLA4, stronger effect = lower value 1 | S. cerevisiae deletion strains, locus YNL307C, strain MCK1, stronger effect = lower value 1 | S. cerevisiae deletion strains, locus YNL322C, strain KRE1 (second series), stronger effect = lower value 0.981 | S. cerevisiae deletion strains, locus YNR049C, strain mso1, stronger effect = lower value 0.988 | S. cerevisiae deletion strains, locus YNR052C, strain pop2, stronger effect = lower value 1.01 | S. cerevisiae deletion strains, locus YOL006C, strain TOP1, stronger effect = lower value 1.01 | S. cerevisiae deletion strains, locus YOL012C, strain htz1 0.65 | S. cerevisiae deletion strains, locus YOL147C, strain pex11, stronger effect = lower value 1.01 | S. cerevisiae deletion strains, locus YOR001W, strain rrp6, stronger effect = lower value 0.953 | S. cerevisiae deletion strains, locus YOR061W, strain CKA2, stronger effect = lower value 1.01 | S. cerevisiae deletion strains, locus YOR069W, strain VPS5, stronger effect = lower value 0.997 | S. cerevisiae deletion strains, locus YOR070C, strain gyp1, stronger effect = lower value 0.992 | S. cerevisiae deletion strains, locus YOR080W, strain dia2, stronger effect = lower value 0.988 | S. cerevisiae deletion strains, locus YOR083W, strain WHI5, stronger effect = lower value 1.02 | S. cerevisiae deletion strains, locus YOR106W, strain vam3, stronger effect = lower value 1.03 | S. cerevisiae deletion strains, locus YOR136W, strain idh2, stronger effect = lower value 1.01 | S. cerevisiae deletion strains, locus YOR144C, strain elg1, stronger effect = lower value 1.02 | S. cerevisiae deletion strains, locus YOR184W, strain ser1, stronger effect = lower value 0.996 | S. cerevisiae deletion strains, locus YOR231W, strain MKK1, stronger effect = lower value 1.01 | S. cerevisiae deletion strains, locus YOR265W, strain rbl2, stronger effect = lower value 0.984 | S. cerevisiae deletion strains, locus YOR270C, strain vph1, stronger effect = lower value 0.98 | S. cerevisiae deletion strains, locus YOR290C, strain snf2, stronger effect = lower value 0.97 | S. cerevisiae deletion strains, locus YOR316C, strain cot1, stronger effect = lower value 1.02 | S. cerevisiae deletion strains, locus YPL051W, strain arl3, stronger effect = lower value 1.01 | S. cerevisiae deletion strains, locus YPL078C, strain atp4, stronger effect = lower value 1.01 | S. cerevisiae deletion strains, locus YPL106C, strain sse1, stronger effect = lower value 0.969 | S. cerevisiae deletion strains, locus YPL240C, strain hsp82, stronger effect = lower value 0.988 | S. cerevisiae deletion strains, locus YPL241C, strain CIN2, stronger effect = lower value 1 | S. cerevisiae deletion strains, locus YPL256C, strain CLN2, stronger effect = lower value 0.942 | S. cerevisiae deletion strains, locus YPR119W, strain clb2, stronger effect = lower value 1.01 | S. cerevisiae deletion strains, locus YPR141C, strain kar3, stronger effect = lower value 1.01 | S. cerevisiae deletion strains, locus YPR163C, strain tif3, stronger effect = lower value 1.01 | S. cerevisiae deletion strains, locus YPR167C, strain met16, stronger effect = lower value 1.01 | S. cerevisiae deletion strains, strain wtn01, stronger effect = lower value 1 | S. cerevisiae strains, strain wild type, stronger effect = lower value 0.996
